According to PubChem BioAssay (NCATS):
Inconclusive results are not listed. The source made the active and inactive calls. Calls come from the whole dose curve; as a rule, active = well fitted inhibition curve with a large enough effect; inconclusive = small, poorly fitted or top-dose-only effect; inactive = flat fitted curve, though single readings scatter.

Target: Calcium and integrin-binding protein 1 (Homo sapiens) (UniProt Q99828)
Assay: Primary qHTS for Identification of Calcium Integrin Binding Protein 1 (CIB1) Competitor (AID 1508620); note: top concentration of the series differs between compounds
Settings: CIB1-GST / FITC-alphaIIb peptide fluorescence polarization; series mostly up to 57.7 µM; activity change, negative = inhibition: at the top concentration
How it was run: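 Fluorescence polarization competition: GST-tagged CIB1 (1 uM final) preincubated with compound 15 min at room temperature, then FITC-labelled alphaIIb peptide (100 nM final) added. After 15 min at room temperature, polarization read at Ex 480/Em 540.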
% is set by controls: 0 for no effect and ±100 for the full control effect.

Sequence of Calcium and integrin-binding protein 1 (Homo sapiens) (Q99828 whole entry, looked up): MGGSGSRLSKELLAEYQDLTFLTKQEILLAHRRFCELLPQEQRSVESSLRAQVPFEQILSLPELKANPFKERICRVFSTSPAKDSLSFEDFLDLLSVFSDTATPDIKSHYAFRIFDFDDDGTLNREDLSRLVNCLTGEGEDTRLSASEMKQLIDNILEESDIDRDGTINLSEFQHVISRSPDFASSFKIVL

Row | Compound | activity change, negative = inhibition
1 | COC1C2=C(COC2=O)C2(C)CCCC(C)(CO)C2C1OC(=O)c1ccccc1 (stereo not drawn) | -13.4% (inactive)
2 | COc1cc(O[C@@H]2O[C@H](CO)[C@@H](O)[C@H](O)[C@H]2O)c(CCC(=O)OC[C@H]2O[C@@H](Oc3cc(OC)c(C4OC(=O)C(C)(O)C4O)cc3CCC(=O)O)[C@H](O)[C@@H](O)[C@@H]2O)cc1C1OC(=O)C(C)(O)C1O (stereo partly drawn) | 0.801% [at 30.2 µM] (inactive)
3 | CC(C)[C@H]1CCC(CO)=C[C@@H]1/C=C(\CO)C(=O)O | -0.828% [at 114 µM] (inactive)
4 | O=C(/C=C/c1ccccc1)OCC1=CC[C@@H]2C(C(=O)O)=CO[C@@H](O[C@@H]3O[C@H](CO)[C@@H](O)[C@H](O)[C@H]3O)[C@H]12 | 0.537% (inactive)
5 | C[C@@H]1O[C@@H](O[C@H]2[C@H](O[C@H]3[C@H](O[C@H]4CC[C@@]5(CO)C(CC[C@]6(C)C5CC=C5C7CC(C)(C)C[C@@H](O)[C@]7(C)CC[C@]56C)C4(C)C)O[C@H](C(=O)O)[C@@H](O)[C@@H]3O)OC[C@@H](O)[C@@H]2O)[C@H](O)[C@H](O)[C@H]1O (stereo partly drawn) | -1.21% [at 30.2 µM] (inactive)
6 | COC1=Cc2c(nc3n(c2=O)C(C)C(=O)NC3(O)C(C)C)OC=C1 (stereo not drawn) | -6.05% (inactive)
7 | CC1(C)CC2C3=CCC4C5(C)CCC(OC6OC(C(=O)O)C(O)C(O)C6OC6OC(CO)C(O)C(O)C6OC6OC(CO)C(O)C(O)C6O)C(C)(CO)C5CCC4(C)C3(C)CCC2(C)C(OC2OCC(O)C(OC3OC(CO)C(O)C(O)C3O)C2O)C1O (stereo not drawn) | -16.4% [at 12.4 µM] (inactive)
8 | C=CCc1ccc(O[C@@H]2O[C@H](CO[C@@H]3O[C@@H](C)[C@H](O)[C@@H](O)[C@H]3O)[C@@H](O)[C@H](O)[C@H]2O)cc1 | -1.5% (inactive)
